The structures appear in SMILES notation. The source made the active and inactive calls. The calls were made as follows: active = hit-call score of the fitted dose curve at least 0.9, where 1 is the maximum; inactive = score below 0.9.

Read-out in assay [1]: Interleukin-6 (IL6), IL6 (gene 3569)
The experiment in a line: BSK_CASM3C_IL6: BioMAP Diversity Plus: CASM3C Assay for Interleukin-6 (IL6) Biomarker Activity for (AID 2283040). Conditions: primary human coronary artery smooth muscle cells; actives raise or lower the signal.

Read-out in assay [2]: Tissue plasminogen activator (tPA), PLAT (gene 5327)
Description: BSK_BE3C_tPA: BioMAP Diversity Plus: BE3C Assay for Tissue plasminogen activator (tPA) Biomarker Activity (AID 2283041).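 Also: tPA level quantified by ELISA one day after compound addition.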 The settings on record: primary human bronchial epithelial cells; actives raise or lower the signal. In a few lines: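 tPA measured by ELISA 24 h after dosing human primary bronchial epithelial cells (BE3C system). Changes in either direction were fitted against DMSO. Parallel cultures were stained with SRB to flag overt cytotoxicity.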

Read-out in assay [3]: Interleukin-8 (IL8), CXCL8 (gene 3576)
Description: BSK_CASM3C_IL8: BioMAP Diversity Plus: CASM3C Assay for Interleukin-8 (IL8) Biomarker Activity (AID 2283042).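 Also: IL-8 protein level quantified by ELISA.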 Conditions: primary human coronary artery smooth muscle cells; actives raise or lower the signal.

Read-out in assay [4]: Human Leukocyte Antigen - DR isotype (HLADR), HLA-DRA (gene 3122)
Description: BSK_CASM3C_HLADR: BioMAP Diversity Plus: CASM3C Assay for Human Leukocyte Antigen - DR isotype (HLADR) Biomarker Activity (AID 2283043).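 Also: cell-surface HLA-DR protein level quantified by ELISA.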 The settings on record: primary human coronary artery smooth muscle cells; actives raise or lower the signal.

Read-out in assay [5]: Macrophage colony-stimulating factor (MCSF), CSF1 (gene 1435)
The experiment in a line: BSK_CASM3C_MCSF: BioMAP Diversity Plus: CASM3C Assay for Macrophage colony-stimulating factor (MCSF) Biomarker Activity (AID 2283044).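 Also: M-CSF protein amount quantified by ELISA after 24 h exposure.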 Conditions: primary human coronary artery smooth muscle cells; actives raise or lower the signal.

Read-out in assay [6]: Low-density lipoprotein receptor (LDLR), LDLR (gene 3949)
The experiment in a line: BSK_CASM3C_LDLR: BioMAP Diversity Plus: CASM3C Assay for Low-density lipoprotein receptor (LDLR) Biomarker Activity (AID 2283045).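 Also: LDLR protein level on the cell surface quantified by ELISA.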 The settings on record: primary human coronary artery smooth muscle cells; actives raise or lower the signal.

Read-out in assay [7]: Monocyte Chemoattractant Protein-1 (MCP1), CCL2 (gene 6347)
The experiment in a line: BSK_CASM3C_MCP1: BioMAP Diversity Plus: CASM3C Assay for Monocyte Chemoattractant Protein-1 (MCP1) Biomarker Activity (AID 2283046).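 Also: MCP-1 level quantified by ELISA 24 h after dosing.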 Conditions: primary human coronary artery smooth muscle cells; actives raise or lower the signal.

Assay [8] in a line: BSK_CASM3C_Proliferation: Cell Proliferation Assessment in the BioMAP Diversity Plus: CASM3C Assay (AID 2283047).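 Also: sulforhodamine B total protein stain as relative cell number at 560 nm; sub-confluent cells exposed 48 h before staining; fitted both ways against DMSO so gain or loss of cell number.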 The settings on record: primary human coronary artery smooth muscle cells.
Read-out in assay [9]: Monokine induced gamma interferon (MIG), CXCL9 (gene 4283)
The experiment in a line: BSK_CASM3C_MIG: BioMAP Diversity Plus: CASM3C Assay for Monokine induced gamma interferon (MIG) Biomarker Activity (AID 2283048).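 Also: MIG protein level measured by ELISA.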 The settings on record: primary human coronary artery smooth muscle cells; actives raise or lower the signal.

Read-out in assay [10]: serum amyloid A (SAA), SAA1 (gene 6288)
The experiment in a line: BSK_CASM3C_SAA: BioMAP Diversity Plus: CASM3C Assay for serum amyloid A (SAA) Biomarker Activity (AID 2283049).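 Also: SAA protein level quantified by ELISA.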 Conditions: primary human coronary artery smooth muscle cells; actives raise or lower the signal.

Assay [11] is described as follows: BSK_CASM3C_SRB: Viability Assessment in the BioMAP Diversity Plus: CASM3C Assay (AID 2283050).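 Also: total protein by SRB staining as cytotoxicity measure in parallel cultures; cells exposed to compound for 24 h.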 Conditions: primary human coronary artery smooth muscle cells.
Read-out in assay [12]: Thrombomodulin, THBD (gene 7056)
Description: BSK_CASM3C_Thrombomodulin: BioMAP Diversity Plus: CASM3C Assay for Thrombomodulin Biomarker Activity (AID 2283051).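 Also: thrombomodulin protein level measured by ELISA 24 h after dosing.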 The settings on record: primary human coronary artery smooth muscle cells; actives raise or lower the signal.

Read-out in assay [13]: Tissue Factor, F3 (gene 2152)
Description: BSK_CASM3C_TissueFactor: BioMAP Diversity Plus: CASM3C Assay for Tissue Factor Biomarker Activity (AID 2283052).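 Also: cell surface tissue factor protein level read by ELISA.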 Conditions: primary human coronary artery smooth muscle cells; actives raise or lower the signal.

Read-out in assay [14]: Interferon-gamma inducible Protein 10 (IP10), CXCL10 (gene 3627)
The experiment in a line: BSK_hDFCGF_IP10: BioMAP Diversity Plus: hDFCGF Assay for Interferon-gamma inducible Protein 10 (IP10) Biomarker Activity (AID 2283053). The settings on record: primary human foreskin fibroblasts; actives raise or lower the signal. Put shortly:
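ELISA quantification of IP-10 after a 24 h chemical exposure of human dermal foreskin fibroblast primary cultures. Both increases and decreases versus DMSO fitted.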

Read-out in assay [15]: Urokinase-type plasminogen activator receptor (uPAR), PLAUR (gene 5329)
The experiment in a line: BSK_CASM3C_uPAR: BioMAP Diversity Plus: CASM3C Assay for Urokinase-type plasminogen activator receptor (uPAR) Biomarker Activity (AID 2283054).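 Also: cell-surface uPAR protein level quantified by ELISA.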 The settings on record: primary human coronary artery smooth muscle cells; actives raise or lower the signal.

Read-out in assay [16]: Vascular cell adhesion molecule 1 (VCAM1), VCAM1 (gene 7412)
Description: BSK_CASM3C_VCAM1: BioMAP Diversity Plus: CASM3C Assay for Vascular cell adhesion molecule 1 (VCAM1) Biomarker Activity (AID 2283055).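 Also: VCAM-1 protein level quantified by ELISA on the cells.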 Conditions: primary human coronary artery smooth muscle cells; actives raise or lower the signal.

Read-out in assay [17]: Collagen III, COL3A1 (gene 1281)
The experiment in a line: BSK_hDFCGF_CollagenIII: BioMAP Diversity Plus: hDFCGF Assay for Collagen III Biomarker Activity (AID 2283056). Conditions: primary human foreskin fibroblasts; actives raise or lower the signal. Put shortly:
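Human foreskin primary fibroblasts were exposed to test chemicals for 24 h, after which collagen III was quantified by ELISA. Activity was fitted bidirectionally against DMSO as negative control and baseline.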

Read-out in assay [18]: Epidermal growth factor receptor (EGFR), EGFR (gene 1956)
The experiment in a line: BSK_hDFCGF_EGFR: BioMAP Diversity Plus: hDFCGF Assay for Epidermal growth factor receptor (EGFR) Biomarker Activity (AID 2283057). The settings on record: primary human foreskin fibroblasts; actives raise or lower the signal. Put shortly: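 EGFR levels by ELISA in human dermal fibroblast cultures, 24 h post-treatment, fitted bidirectionally versus DMSO. Parallel wells stained with sulforhodamine B to detect overt cytotoxicity.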

Read-out in assay [19]: Interleukin-8 (IL8), CXCL8 (gene 3576)
The experiment in a line: BSK_hDFCGF_IL8: BioMAP Diversity Plus: hDFCGF Assay for Interleukin-8 (IL8) Biomarker Activity (AID 2283058). The settings on record: primary human foreskin fibroblasts; actives raise or lower the signal. In a few lines:
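hDFCGF human dermal fibroblasts; 24 h chemical exposure; IL-8 by ELISA; bidirectional curve fit vs DMSO baseline; gain or loss of signal scored.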

A short description of assay [20]: BSK_hDFCGF_Proliferation: Cell Proliferation Assessment in the BioMAP Diversity Plus: hDFCGF Assay (AID 2283059).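 Also: curves fitted for both rise and fall of signal versus DMSO baseline.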 The settings on record: primary human foreskin fibroblasts. In a few lines:
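Steps: dose primary human dermal fibroblasts (foreskin); […] fix in 10% TCA; stain with 0.1% SRB; read 560 nm; fit gain or loss of signal against DMSO.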

For `Fc1ccc(Br)cc1`, the result in [1], in [2], in assay [3], in assay [4], in assay [5] and in assay [6] was inactive. For the same compound, the result in assay [7], in assay [8], in assay [9], in assay [10], in assay [11] and in assay [12] was inactive. Besides, the result in [13], in [14], in assay [15], in assay [16], in [17] and in assay [18] was inactive. The result in [19] and in assay [20] was inactive.
Turning to `CCCCCCCCC(CO)CCCCCC` (stereo not given), the outcome in assay [1], in [2], in assay [3], in [4], in assay [5] and in assay [6] was inactive. The outcome in assay [7], in [8], in [9], in assay [10], in assay [11] and in [12] was inactive. The result in assay [13], in assay [14], in assay [15], in assay [16], in assay [18] and in assay [19] was inactive. Further, the half-maximal activity concentration (AC50) – broadly, the concentration giving half of the maximal activity seen – is 4.17 µM (active) in [17] and 4.06 µM (active) in [20].
`CCC1(C)C(=O)N(Cl)C(=O)N1Cl` (stereo not given): the result in [1], in assay [2], in assay [3], in [4], in [5] and in assay [6] was inactive. Besides, the outcome in assay [7], in assay [8], in [9], in assay [10], in [11] and in assay [12] was inactive. Besides, the outcome in assay [13], in [14], in assay [15], in [16], in [17] and in [18] was inactive. Besides, the outcome in assay [19] and in [20] was inactive.
As to `CCCC(C)C(=O)OCC` (stereo not given), the outcome in assay [1], in assay [2], in assay [3], in assay [4], in assay [5] and in assay [6] was inactive. In addition, the result in assay [7], in assay [8], in assay [9], in assay [10], in assay [11] and in [12] was inactive. In addition, the outcome in assay [13], in assay [14], in [15], in [16], in assay [17] and in assay [18] was inactive. Moreover, the result in [19] and in assay [20] was inactive.
For `CC=C(C)C(C)=O`, the result in [1], in assay [2], in assay [3], in [4], in [5] and in assay [6] was inactive. The outcome in [7], in assay [8], in [9], in assay [10], in assay [11] and in [13] was inactive. Besides, the result in [14], in assay [15], in assay [16], in [18] and in [19] was inactive. Besides, the AC50 in assay [12] is 3.97 µM (active); in [17], 3.97 µM (active); in assay [20], 20 µM (active).
Consider `CCCCCCOC(=O)CCCCC(=O)OCCCCCC`, for which the outcome in assay [1], in assay [2], in assay [3], in assay [4], in assay [5] and in [6] was inactive. In addition, the result in [7], in assay [8], in assay [9], in assay [10], in [11] and in [12] was inactive. The result in [13], in [14], in assay [15], in [16], in assay [17] and in assay [18] was inactive. The result in assay [19] and in assay [20] was inactive.
In the case of `Cc1ccc([N+](=O)[O-])cc1N`, the outcome in [1], in assay [2], in [3], in [4], in assay [5] and in [6] was inactive. In addition, the result in assay [7], in assay [8], in assay [9], in assay [10], in assay [11] and in [12] was inactive. In addition, the result in [13], in assay [14], in assay [15], in [16], in assay [17] and in [18] was inactive. Further, the outcome in [19] and in assay [20] was inactive.
As to `CC(C)c1cccc(C(C)C)c1N`, the result in assay [1], in assay [2], in [3], in assay [4], in [5] and in assay [6] was inactive. The outcome in assay [7], in [8], in [9], in assay [10], in [11] and in assay [12] was inactive. Besides, the result in [13], in assay [14], in [15], in assay [16], in assay [17] and in [18] was inactive. The result in assay [19] and in assay [20] was inactive.
As to `Oc1c(Cl)cc(Cl)c(Cl)c1Cl`, the half-maximal activity concentration (AC50) is 0.383 µM (active) in assay [1]; 31.1 µM (active) in assay [14]; 3.97 µM (active) in assay [16]; 10.4 µM (active) in assay [17]; 27.7 µM (active) in assay [20]. In addition, the outcome in [2], in assay [3], in assay [4], in assay [5], in assay [6] and in assay [7] was inactive. The outcome in assay [8], in assay [9], in assay [10], in [11], in assay [12] and in [13] was inactive. For the same compound, the result in [15], in [18] and in assay [19] was inactive.
In the case of `CCCCCCCO`, the result in assay [1], in [2], in assay [3], in assay [4], in assay [5] and in assay [6] was inactive. Also, the result in [7], in assay [8], in assay [9], in [10], in assay [11] and in assay [12] was inactive. In addition, the result in [13], in [14], in [15], in assay [16], in assay [17] and in [18] was inactive. Further, the result in assay [19] and in [20] was inactive.
In the case of `C=CC(=O)NC(C)(C)C`, the outcome in [1], in assay [2], in [3], in assay [4], in assay [5] and in [6] was inactive. Also, the result in [7], in assay [8], in assay [9], in [10], in assay [11] and in assay [12] was inactive. Moreover, the result in assay [13], in assay [14], in assay [15], in [16], in assay [17] and in [18] was inactive. Further, the result in assay [19] and in [20] was inactive.
For `CCc1cccc(C)c1N(C(=O)CS(=O)(=O)O)C(C)COC` (stereo not given), the outcome in assay [1], in [2], in [3], in [4], in assay [5] and in [6] was inactive. The result in [7], in assay [8], in [9], in assay [10], in [11] and in [12] was inactive. Also, the result in assay [13], in assay [14], in assay [15], in [16], in [17] and in assay [18] was inactive. Besides, the result in [19] and in [20] was inactive.
